Compound activity as filed in PubChem.
Sampled rows, rich in hits. Any-hit rate of the full collection: about 0.15%.
BRCT PPI green = inhibitors of human BRCA1 BRCT-phosphoprotein interaction (green fluorophore) | BRCA1 BRCT-phosphopeptide binding, green fluorescence polarization | Potency, µM (titrated, usually from 76.9 µM), inactives show top-dose activity change, negative = inhibition, actives largely listed as inhibitors | 0.05% of 75,000 active | AID 875;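 note: potency is the fitted concentration of half-maximal effect; plate controls were peptide without protein for full effect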
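Fluorescence polarization: His-tagged BRCT (~35 kDa BRCA1 C-terminus, 250 nM) bound to 100 nM fluorescein-labeled phosphorylated 10-aa BACH1 peptide, pH 7.3 phosphate buffer with DTT and Tween 20. Compounds incubated 12 min at room temperature; inhibition read as lowered polarization.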
Caspase-7 inhib = allosteric or competitive inhibitors of human caspase-7; P55210; recombinant caspase-7, Ac-DEVD-AFC fluorescence rate; Potency, µM (top dose mostly 57.5 µM), without a hit: top-dose activity change, negative = inhibition, usual class: inhibitors; 0.02% of 75,000 active; AID 889; active = well fitted inhibition curve with a large enough effect in the main read-out, with a control signal flat, not every such curve was filed as active; inconclusive = small, poorly fitted or top-dose-only effect, or a change in a side signal; note: potency is the fitted concentration of half-maximal effect; % of control where 0% means no effect
USP2a inh = inhibitors of human ubiquitin-specific protease USP2a | USP2a enzymatic assay, qHTS inhibition | AID 927 | 0.1% of 60,000 active | O75604 | Potency, µM (titrated, usually from 38.3 µM), without a hit: top-dose activity change, negative = inhibition, hits mostly inhibitors; note: potency is the fitted concentration of half-maximal effect; nearly all actives have a fitted effect of over 60% in size
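Coupled readout: USP2-cleaved Ub-PLA2 (20nM final) turns over NBD C6-HPC (20uM final), Ex 460nm/Em 535nm after 2.5 h, time-zero read flagging artifacts. Enzyme (20nM final, pH 8.0 Tris) given 30 min RT with compound first; NEM defines full inhibition.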
BRCT PPI red = inhibitors of human BRCA1 BRCT-phosphoprotein interaction (red fluorophore); 0.03% of 75,000 active; Potency, µM (highest dose often 76.9 µM), without a hit: at the top dose activity change, negative = inhibition, hits mostly inhibitors; BRCT-phosphopeptide binding, red fluorescence polarization; P38398; note: % is set by controls: 0 for no effect and ±100 for the full control effect
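Rhodamine-labelled pBACH1 10-mer (100 nM) bound to BRCT domain (100 nM) at pH 7.3; compounds incubated 12 min room temperature, polarization read. Free peptide defines full inhibition; unlabelled decapeptide titrated as control.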
Caspase-1 inhib = allosteric or competitive inhibitors of human caspase-1. Caspase-1 enzyme, Ac-WEHD-AFC fluorogenic rate. Potency, µM (highest dose often 57.5 µM), without a hit: top-dose activity change, negative = inhibition, actives largely listed as inhibitors. 0.03% of 75,000 active. AID 900;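 note: potency is the fitted concentration of half-maximal effect; plate controls were vehicle for no effect and no substrate for full effect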
Starred values were filed as active, the others as inactive; ? = inconclusive; nt = no result shown; [ ] = another dose, or the depositor's remark. Unless noted, calls come from the whole dose curve; as a rule, active = well fitted curve in the direction sought with a large enough effect; inconclusive = small, poorly fitted or top-dose-only effect, or another doubt; inactive = no such curve, though single readings can be large; an effect the other way counts as inactive or inconclusive.

SMILES | BRCT PPI green | Caspase-7 inhib | USP2a inh | BRCT PPI red | Caspase-1 inhib
CC(=O)Nc1nnc(SCC(=O)NCCOc2ccccc2)s1 | -3% | 2% | 7.9µM* | -2% | 0%
O=C1NC(=O)C(=O)C(=O)N1 | -2% | 0% | 10µM* | 1% | 2%
COc1cc2c(cc1O)-c1c(O)c(OC)cc3c1[C@H](C2)N(C)CC3 | -4% | -27% | nt | -2% | 32µM*
NC(N)=Nc1ccc2[nH]c3c(c2c1)C[C@]1(O)[C@@H]2Cc4ccc(O)c5c4[C@]1(CCN2CC1CC1)[C@H]3O5 | 1% | -11% | -2% | -1% | 3%
CC(=O)O.CC(=O)O.[Cd] | -1% | 4% | 2.5µM* | 1% | -6%
CC[C@H](CO)NC(=O)[C@@H]1C=C2c3cccc4c3c(cn4C)C[C@@H]2N(C)C1 | -3% | -9% | -1% | -1% | -2%
CC(C)N[C@@H](C)Cc1ccc(I)cc1 | -3% | 1% | -3% | 1% | -2%
Cn1ncnc2c(=O)n(C)c(=O)nc1-2 | -1% | ? | -29% | -2% | 13µM*
CC(=O)[O-].CC(=O)[O-].CC(=O)[O-].[Cr+3] | 1% | -1% | nt | -1% | -6%
CSC([N-]/N=C/c1cccc(C)n1)=[S]=[Cu].CS[C@H]([S-])[N-]/N=C/c1cccc(C)n1 | -3%[15.4 µM] | -2%[11.5 µM] | nt | 0%[15.4 µM] | -2%[11.5 µM]
